# From PubChem BioAssay (NCATS)
# Records with an inconclusive call do not appear. Values without a mark were called inactive. Activity calls are given as the source filed them. Calls follow the shape of the dose curve; as a rule, active = well fitted cell-killing curve with a large enough effect; inconclusive = small, poorly fitted or top-dose-only effect; inactive = flat fitted curve, though single readings scatter.
# Test: Quantitative highthroughput screen to assess conditional lethalithy of P12 Ichikawa cells grown in RPMI1640 with untreated serum (RPMI+s) (AID 1963881); also: nearly all actives have a fitted effect of over 35% in size
# Conditions: ATP luminescence, 48 h; Potency: viability; series mostly up to 45.8 µM; viability: at the top concentration
# From the text: Assay Provider: Jason Cantor Ph.D.
# Department of Biochemistry
# University of Wisconsin-Madison, Madison, WI, USA
# Chemical screening studies have identified drug sensitivities across hundreds of cancer cell lines but most putative therapeutics fail to translate. Discovery and development of drug candidates in models that more accurately reflect nutrient levels in human blood is a major challenge. Here we performed high-throughput screens in conventional versus Human Plasma-Like Medium (HPLM) to identify compounds that were "missed" when screening using the artificial culture condition. Sets of conditional anticancer compounds spanned phases of clinical development and included non-oncology drugs were assessed. […] We also traced conditional phenotypes for several chemotherapeutics to availability of HPLM-specific metabolites and confirmed others for compounds whose reported targets are encoded by nonessential genes. Our findings establish generalizable strategies for exploiting conditional lethality in HPLM to reveal therapeutic candidates and mechanisms of action in cancer cells.
# Described herein are the results of each viability screens against three cell lines: NOMO1 (an acute myeloid leukemia cell line); P12-Ichikawa (a T-cell acute lymphoblastic leukemia); and SEM (a B-cell ALL). Each assay was screened using 3 different cell culture media: homemade human plasma-Like medium with 10% dialyzed fetal bovine serum (HPLM+ds); RPMI1640 with 10% untreated FBS and 5mM glucose (RPMI+s); and RPMI1640 with 10% dialyzed fetal bovine serum and 5 mM glucose (RPMI+ds).
# PROTOCOL TABLE (as described by Inglese J, Shamu CE and Guy RK. 2007)
# SEQUENCE No. (e.g., 1, 2, 3, etc.); […] (e.g., Cells, Incubation, Reagent, etc.); VALUE and DESCRIPTION.
# 1; Cells; 5 uL; white, solid bottom 1536-well Greiner assay plate.
# 2; Compounds; 23 nL; Kalypsis pin tool (Wako USA) equipped with a 1536-well pin head to transfer to the assay plates.
# 3; Incubation; 48 hours; 37C incubation.
# 4; Reagent; 3 uL; CellTiter Glo (Promega).
# 5; Incubation; 5 min, room temperature
# 6; Detection; Luminescence, Viewlux PerkinElmer.
# NOTES (numbers refer to Sequence numbers above)
# 1. Briefly, 5 ul of cell reagent was dispensed using a Multidrop Combi Dispenser. The NOMO1 and SEM cells were plated at 500 cells/well and the P12-Ichikawa line at 1000 cells/well.
# 2. After seeding the cells, 23 nL of MIPE 4.1 library compounds (in DMSO) were added to each plate using a Kalypsys 1536 Pintool dispenser. Bortezomib at final concentration of […] and DMSO were added to each plate as positive and negative controls respectively. For each screen, MIPE 4.1 compounds were added over an eleven-point concentration range […] in 3-fold dilutions.
# 3. Each plate was covered with a stainless steel gasketed lid to prevent evaporation and incubated for 48 hour at 37C, 95% relative humidity, and 5% CO2.
# 4-5. Three microliter CellTilter-GloTM luminescent substrate mix (Promega) reagent was added to the assay plate and incubated at room temperature for 5 min.
# 6. The luminescence signal was measured using a ViewLux (PerkinElmer) multiplate reader with a 2 second exposure time per plate. Data for each compound were normalized as percent viability such that measurements for DMSO and the empty well controls in each plate were defined as 100% and 0%, respectively.
# Potency is read from the fitted curve at half-maximal effect.
SMILES,Potency,viability
COc1cc([C@@H]2c3cc4c(cc3[C@@H](O[C@@H]3O[C@@H]5CO[C@@H](c6cccs6)O[C@@H]5[C@H](O)[C@@H]3O)[C@H]3COC(=O)[C@H]23)OCO4)cc(OC)c1O,0.743 µM (active),
Cc1cc2c(s1)Nc1ccccc1N=C2N1CCN(C)CC1,,80.6%
CN(C)CCc1c[nH]c2ccc(CS(=O)(=O)N3CCCC3)cc12,,82.2%
CCc1cc(C(N)=S)ccn1,,87.6%
NC(CO)C(=O)NNCc1ccc(O)c(O)c1O (stereo not given),26.4 µM (active),
Cc1cnc(Nc2cccc(CN3CCOCC3)c2)nc1Nc1cccc(S(=O)(=O)NC(C)(C)C)c1,,85%
C[C@@H](c1ncncc1F)[C@](O)(Cn1cncn1)c1ccc(F)cc1F,,89.7%
CC(=O)[C@]1(O)Cc2c(O)c3c(c(O)c2[C@@H](O[C@H]2C[C@H](N)[C@@H](O)[C@H](C)O2)C1)C(=O)c1ccccc1C3=O,1.48 µM (active),
CN(C)CC(=O)N1CCC(c2ccc(NC(=O)c3ncc(C#N)[nH]3)c(C3=CCCCC3)c2)CC1,,105%
C[N+](C)(C)CC(=O)O,,101%
OCCN1CCN(CCCN2c3ccccc3Sc3ccc(C(F)(F)F)cc32)CC1,11.8 µM (active),
Nc1nc(=S)c2[nH]cnc2[nH]1,20.9 µM (active),
C[C@H]1Oc2cc(cnc2N)-c2c(nn(C)c2C#N)CN(C)C(=O)c2ccc(F)cc21,,97.2%
CCn1cc(C(=O)O)c(=O)c2cc(F)c(N3CCNC(C)C3)c(F)c21 (stereo not given),,104%
CC=CC1=C(C(=O)O)N2C(=O)[C@H](NC(=O)[C@H](N)c3ccc(O)cc3)[C@@H]2SC1,9.35 µM (active),
O=C(CCCCCCC(=O)Nc1cccnc1)NO,8.33 µM (active),
C=CC(=O)Nc1cc(NC(=O)c2ccc(C)c(NC(=O)c3ccno3)c2)cc(C(F)(F)F)c1,,78%
C=C(c1ccc(C(=O)O)cc1)c1cc2c(cc1C)C(C)(C)CCC2(C)C,,95.2%
O=C1NC(=O)C(c2cnc3ccccn23)=C1c1cn2c3c(cc(F)cc13)CN(C(=O)N1CCCCC1)CC2,0.166 µM (active),
C=C1[C@H](n2cnc3c(=O)[nH]c(N)nc32)C[C@H](O)[C@H]1CO,2.96 µM (active),

SMILES,Potency,viability
Cc1ccc(C)c(OCCCC(C)(C)C(=O)O)c1,,112%
CC(C)[C@H](N)C(=O)OCCOCn1cnc2c(=O)[nH]c(N)nc21,,110%
CCOc1cc2ncc(C#N)c(Nc3ccc(F)c(Cl)c3)c2cc1NC(=O)C=CCN(C)C,5.26 µM (active),
CCN1CCN(C(=O)N[C@H](C(=O)N[C@@H]2C(=O)N3C(C(=O)O)=C(CSc4nnnn4C)CS[C@@H]23)c2ccc(O)cc2)C(=O)C1=O,,108% [at 15.3 µM]
COc1ccc(C=Cc2cc(OC)c(OC)c(OC)c2)cc1O,,2.32%
CC1(C)CCC(c2ccc(Cl)cc2)=C(CN2CCN(c3ccc(C(=O)NS(=O)(=O)c4ccc(N[C@H](CCN5CCOCC5)CSc5ccccc5)c(S(=O)(=O)C(F)(F)F)c4)cc3)CC2)C1,0.166 µM (active),
Cc1ccc(C(=O)Nc2cccc(C(F)(F)F)c2)cc1Nc1nc(-c2cccnc2)nc2c1cnn2C,,94.8%
COc1ccc(-c2nc3ccc(C4=NNC(=O)CC4C)cc3[nH]2)cc1 (stereo not given),,103%
CCN1CCCC1CNC(=O)c1cc(S(=O)(=O)CC)c(N)cc1OC (stereo not given),,81.7%
Cn1cnc2c(F)c(Nc3ccc(Br)cc3F)c(C(=O)NOCCO)cc21,,72.7%
O=c1oc2cc(O)ccc2s1,,95.7%
CCOc1cc(CC(=O)N[C@@H](CC(C)C)c2ccccc2N2CCCCC2)ccc1C(=O)O,2.64 µM (active),
O=C(C=CC=Cc1ccc2c(c1)OCO2)N1CCCCC1,,98.5%
CN(C)c1cc(NC(=O)CNC(C)(C)C)c(O)c2c1C[C@@H]1C[C@H]3[C@H](N(C)C)C(=O)C(C(N)=O)=C(O)[C@@]3(O)C(=O)C1=C2O,,97.3%
COC1=C(OC)C(=O)C(CC=C(C)CCC=C(C)CCC=C(C)CCC=C(C)CCC=C(C)CCC=C(C)CCC=C(C)CCC=C(C)CCC=C(C)CCC=C(C)C)=C(C)C1=O,,105%
COC[C@H](NC(=O)c1cnc(C)s1)C(=O)N[C@@H](COC)C(=O)N[C@@H](Cc1ccccc1)C(=O)[C@@]1(C)CO1,0.264 µM (active),
CC(C)(C)[C@H](NC(=O)c1ccc(N)c(Cl)c1)C(=O)N1CCC[C@@H]1C(=O)N[C@H](C#N)CC(=O)O,0.418 µM (active),
COc1ccc2[nH]cc(CCNC(C)=O)c2c1,,101%
CC(C)(C)C(=O)Oc1ccc(S(=O)(=O)Nc2ccccc2C(=O)NCC(=O)O)cc1,,112%
O=C1CCC(N2C(=O)c3ccccc3C2=O)C(=O)N1 (stereo not given),,99%
